# Where “and” joins values, the source holds several entries; their conditions need not be identical. Equal values may be shown once. Records with an inconclusive call do not appear. Where a call stands in place of a potency, no number is given. The source holds several records for some structures; these can differ, active in one and inactive in another. Calls of active or inactive are those of the source. Unless noted, the call rests on the fitted dose curve; in most records, active means well fitted curve in the direction sought with a large enough effect in the repeat runs; inconclusive means weak or mixed curves; inactive means no such curve, though single readings can be large; an effect the other way counts as inactive or inconclusive.
# Legend:
# [1] = qHTS assay to identify small molecule agonists of the NFkB signaling pathway (AID 1159509; active means well fitted curve in the direction sought with a large enough effect in the signal ratio in the repeat runs, not every such curve was filed as active; the % refers to the signal ratio; further: series mostly up to about 61 µM)
# Method in brief: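 ME-180 NFkB-bla, 2,000 cells/well, overnight plating; cpd pinned in DMSO, 5 h 37 C; B/G FRET substrate 1.5 h RT; ex 405, em 460/530 nm.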
# [2] = qHTS assay to identify small molecule agonists of the NFkB signaling pathway - cell viability counter screen (AID 1159515; calls by dose curve; further: series mostly up to about 61 µM; nearly all actives have a fitted effect of over 55% in size)
# Method in brief: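 NFkB-bla ME-180 cells, 2,000/well, plated overnight at 37 C; compound added for 5 hr at 37 C. Viability read in the same wells as the bla reporter, by CellTiter-Glo luminescence after 30 min at room temperature.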
# [3] = qHTS assay to identify small molecule antagonists of the retinoid-related orphan receptor gamma (ROR-gamma) signaling pathway - cell viability counter screen (AID 1159520); further: nearly all actives have a fitted effect of over 50% in size; further: potency means the concentration at half of the fitted maximal effect
# Method in brief: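 Cytotoxicity was read from cellular ATP (CellTiter-Glo luminescence) after 16 hr at 37 C with 1 uM doxycycline induction. The inducer was added 2 hr after compound transfer to Tet-on ROR gamma CHO cells.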
# [4] = target: Nuclear receptor ROR-gamma (Homo sapiens) (UniProt P51449); test: qHTS assay to identify small molecule antagonists of the retinoid-related orphan receptor gamma (ROR-gamma) signaling pathway (AID 1159521; further: nearly all actives have a fitted effect of over 50% in size; further: potency means the concentration at half of the fitted maximal effect)
# Method in brief: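 CHO Tet-on RORγ, RORE-luc reporter. Cpd 2 h pre-incubation, then dox hyclate 1 uM final, 16 h, 37 C/5% CO2. ONE-Glo luminescence; decrease = antagonist.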
# [5] = qHTS assay to identify small molecule agonists of the AP-1 signaling pathway - cell viability counter screen (AID 1159525; calls by dose curve; further: nearly all actives have a fitted effect of over 55% in size)
# Method in brief: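 Luminescent ATP readout (Cell Titer Glo, 30 min RT), normalised to DMSO and tetra n-octyl ammonium bromide controls. Cells were ME-180 AP-1-bla in 0.5% dialyzed FBS Opti-MEM, with a 5 h, 37 °C compound exposure.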
# [6] = target: Retinoic acid receptor RXR-alpha (Homo sapiens) (UniProt P19793); test: qHTS assay to identify small molecule agonists of the RXR signaling pathway (AID 1159527; calls by dose curve; further: nearly all actives have a fitted effect of over 35% in size)
# Sequence of Retinoic acid receptor RXR-alpha (Homo sapiens) (P19793 whole entry, looked up): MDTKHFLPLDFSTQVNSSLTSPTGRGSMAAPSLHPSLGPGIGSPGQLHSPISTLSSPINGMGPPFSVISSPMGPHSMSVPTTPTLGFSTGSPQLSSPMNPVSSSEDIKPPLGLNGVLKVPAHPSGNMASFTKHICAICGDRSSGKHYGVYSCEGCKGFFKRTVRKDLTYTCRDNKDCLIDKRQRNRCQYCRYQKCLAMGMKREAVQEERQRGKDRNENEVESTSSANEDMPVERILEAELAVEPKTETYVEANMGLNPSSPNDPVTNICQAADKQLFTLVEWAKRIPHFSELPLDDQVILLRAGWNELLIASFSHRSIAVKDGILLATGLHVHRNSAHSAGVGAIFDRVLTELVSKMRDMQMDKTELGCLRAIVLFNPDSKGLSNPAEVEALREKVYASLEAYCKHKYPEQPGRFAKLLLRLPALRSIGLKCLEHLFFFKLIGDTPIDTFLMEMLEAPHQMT
# Method in brief: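 Read-out: beta-lactamase FRET ratio (405 nm excitation, 460 and 530 nm emission) after 2 hr substrate loading at room temperature. Cells were RXR-alpha-UAS-bla HEK 293T treated with compounds for 16 hr in 2% charcoal-stripped FBS medium.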
# [7] = qHTS assay to identify small molecule agonists of the RXR signaling pathway - cell viability counter screen (AID 1159529); further: series mostly up to about 77 µM; nearly all actives have a fitted effect of over 50% in size
# Method in brief: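 HEK 293T RXRa-bla cells, 2% CS-FBS; 5 h settle; cpd 16 h 37 C, 5% CO2; CellTiter-Glo 30 min RT, luminescence. Tetraoctyl ammonium bromide as positive control.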
# [8] = qHTS assay to identify small molecule antagonists of the retinoid acid receptor (RAR) signaling pathway - cell viability counter screen (AID 1159551); further: nearly all actives have a fitted effect of over 35% in size
# Method in brief: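 C3RL4 RARE-luciferase cells, 1,000/well, incubated overnight, then dosed with compound plus 1 uM retinol (final). After 6 hr at 37 C, viability read by CellTiter-Glo ATP luminescence following 30 min at room temperature.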
# [9] = qHTS assay to identify small molecule antagonists of the retinoic acid receptor (RAR) signaling pathway (AID 1159552; further: nearly all actives have a fitted effect of over 50% in size; further: potency means the concentration at half of the fitted maximal effect)
# Method in brief: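 Cells of the C3RL4 line were seeded, incubated overnight, then dosed with compounds in DMSO followed immediately by retinol (1 uM final). Six hours later luciferase detection reagent went in; signal was measured after 30 min at RT.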
# [10] = qHTS assay to identify small molecule agonists of the retinoic acid receptor (RAR) signaling pathway (AID 1159553); further: potency means the concentration at half of the fitted maximal effect
# Method in brief: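 C3RL4 RARE-luciferase cells were seeded at 1,000/well and grown overnight at 37 C, then exposed to compounds for 6 hr at 37 C, 5% CO2. Luciferase reagent was added and luminescence was read after 30 min at room temperature.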
# [11] = qHTS assay to identify small molecule agonists of the vitamin D receptor (VDR) signaling pathway - cell viability counter screen (AID 743224); further: nearly all actives have a fitted effect of over 50% in size; further: potency means the concentration at half of the fitted maximal effect
# Method in brief: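 VDR-bla cells, 4 h after plating, exposed to compounds for 16 h at 37C; viability then read in the same wells as CellTiter-Glo luminescence after 30 min at room temperature, following the bla FRET read.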
# [12] = qHTS assay to identify small molecule agonists of the endoplasmic reticulum stress response signaling pathway - cell viability counter screen (AID 1159517; calls by dose curve; further: nearly all actives have a fitted effect of over 50% in size; further: potency means the concentration at half of the fitted maximal effect)
# Method in brief: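 HeLa cells carrying an ESRE-driven beta-lactamase reporter receive compound for 5 hr at 37 C. Cell viability is then gauged with CellTiter-Glo by luminescence, 30 min at room temperature.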
# [13] = qHTS assay to identify small molecule antagonists of the vitamin D receptor (VDR) signaling pathway - cell viability counter screen (AID 743225); further: nearly all actives have a fitted effect of over 50% in size
# Method in brief: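 Read-out: CellTiter-Glo luminescence measured 30 min after reagent addition at room temperature. Cells were VDR-bla HEK 293T exposed 16 h at 37C, 5% CO2, to compound with 3 nM final calcitriol agonist.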
# [14] = qHTS assay to identify small molecule agonists of the AP-1 signaling pathway (AID 1159526; calls by dose curve)
SMILES,outcome [1],Potency [2],Potency [3],Potency [4],Potency [5],Potency [6],Potency [7],Potency [8],Potency [9],Potency [10],Potency [11],Potency [12],Potency [13],outcome [14]
COP(=S)(OC)Oc1cc(Cl)c(I)cc1Cl,inactive,inactive,inactive,inactive,inactive,inactive,inactive,inactive,inactive,inactive,,,,
O=C(O)c1ccccc1C(=O)Nc1cccc2ccccc12,inactive,inactive,,inactive,inactive,inactive,inactive,inactive,inactive,inactive,inactive,inactive,,
C=CCCl,inactive,inactive,inactive,,inactive,,inactive,inactive,inactive,inactive,inactive,,inactive,inactive
CCCC(Cn1cncn1)c1ccc(Cl)cc1Cl (stereo unspecified),inactive,inactive,,,inactive,,,inactive,,inactive,inactive,inactive,inactive,
COCC(C)N(C(=O)CCl)c1c(C)csc1C (stereo unspecified),inactive,inactive,,,inactive,,,inactive,,,,inactive,inactive,
CCOP(=O)(OCC)O/C(=C/Cl)c1ccc(Cl)cc1Cl,inactive,inactive,,68.6 µM (active),inactive,,inactive,inactive,,inactive,,inactive,,
O=C(O)CC(Cl)C(=O)O (stereo unspecified),inactive,inactive,inactive,inactive,inactive,,inactive,inactive,inactive,,inactive,,,inactive
CC1CC(CC2CCC(N)C(C)C2)CCC1N (stereo unspecified),inactive,inactive,inactive,inactive,inactive,inactive,,inactive,,inactive,inactive,,,
CN(C)c1ccc(N(C)C)cc1,inactive,inactive,inactive,inactive,inactive,,inactive,inactive,inactive,12.2 µM (active),,,inactive,
COC(N)=O,inactive,inactive,,inactive,inactive,,inactive,inactive,inactive,inactive,inactive,inactive,inactive,inactive
C=CC(C)=O,inactive,inactive,inactive,,inactive,inactive,inactive,inactive,,,inactive,,inactive,inactive
CN(N=O)c1ccc([N+](=O)[O-])cc1,inactive,inactive,inactive,inactive,inactive,,inactive,inactive,inactive,inactive,inactive,,,inactive
CCC(C)(NC(=O)c1cc(Cl)c(C)c(Cl)c1)C(=O)CCl (stereo unspecified),inactive,inactive,21.8 µM (active),6.15 µM (active),,,,,4.89 µM (active),,55.3 µM (active),,,
O=C(Nc1ccccc1)Nc1ccnc(Cl)c1,inactive,inactive,,,inactive,,,inactive,inactive,,,inactive,,
CCOC(=O)C(Cl)C(C)=O (stereo unspecified),inactive,inactive,inactive,inactive,inactive,,inactive,inactive,inactive,inactive,inactive,,,inactive
CCOC(=O)COc1cc(-c2nn(C)c(OC(F)F)c2Cl)c(F)cc1Cl,inactive,inactive,,,inactive,,inactive,inactive,inactive,inactive,inactive,inactive,inactive,inactive
CC(C)(OO)c1ccccc1,inactive,inactive,,,inactive,,inactive,inactive,inactive,inactive,54.9 µM (active),43.6 µM (active),,inactive
CN1C(=O)C(O)N=C(c2ccccc2)c2cc(Cl)ccc21 (stereo unspecified),inactive,inactive,inactive,inactive,inactive,inactive,inactive,inactive,63.3 µM (active),inactive,inactive,,inactive,inactive
C(=NC1CCCCC1)=NC1CCCCC1,inactive,inactive,,inactive,inactive,,inactive,inactive,inactive,inactive,inactive and 24.5 µM (active),inactive,inactive,inactive
O=C(OC1CCCCC1)c1ccccc1C(=O)OC1CCCCC1,inactive,inactive,,,inactive,,,inactive,,,46 µM (active),inactive,,inactive
CCCN(CC1CC1)c1c([N+](=O)[O-])cc(C(F)(F)F)cc1[N+](=O)[O-],inactive,inactive,,,inactive,,,inactive,,inactive,inactive,inactive,inactive,inactive

# Source: PubChem BioAssay (Tox21)
